In the OligoGym collection:

These sequences were tested against RILPL1 (assay: pooled miR-30 sensor sort-seq; sequence = guide strand). Details: shRNA.
Note: reference of the scale not given here.

Row | Sequence | sensor-assay potency score (higher = more potent)
1 | TCCTGCAGCAAGAACACCTTGG | -0.555
2 | TGAGAAGTTGACATCCTTGTGG | 0.201
3 | TTGCGCTCCTTCTCGATGCGGT | -0.346
4 | TCATCTATTAGAAACAGTGATA | -1.01
5 | TTGGCGCGGATCTCGTCGCGTT | -1.09
6 | TTGTTTGTCCACCACCTCCTTC | -0.987
7 | TATTCGGTTTTCCTCTTCCATT | -1.63
8 | TTAGAAACAGTGATAGCCCTGG | 0.299
9 | TTTGGCTTAAAGAAGCTTGTGT | 0.806
10 | TTCAGGGTGCATCTGCACCGAG | -0.831
11 | TTGGACTTGAGCTCGTTCCTCT | -0.104
12 | TAAATAAACATTTCTTTAGAGT | -1.18

What follows are sequences tested against RIMKLA in the same assay as above. Details: shRNA.

Row | Sequence | sensor-assay potency score (higher = more potent)
13 | TCACTGTCTGACTGCACTGAGG | -1.83
14 | TTGGACTCGACAGTCCTGGGAG | 0.0465
15 | TAATGTTGTAGCCAGGTTCGGG | -0.494
16 | TAGTCCTCGCGGATGCGCCGGT | -0.762
17 | TTGATGGTATAGACGCTCTCTG | -0.814
18 | TAGCATTTGCCTCACACACCAC | -0.761
19 | ATCAATGCCACAGAAGTCCATG | -1.18
20 | TTTCACTAGAGGTAGACCCACT | -0.539
21 | TCACACACCACAAAGGAGCCAT | 0.0799
22 | AAGCATAGAGCCTATGACCTGG | 0.485
23 | TGTCTGACTGCACTGAGGGTGT | -0.858
24 | TAGGAAGCCAACATTAGCATTT | -1.24

Each sequence was assayed against RIN3 in the same assay as above. Details: shRNA.

Row | Sequence | sensor-assay potency score (higher = more potent)
25 | TTTGATGAGCTTCTCCAGGATG | -0.966
26 | TTCCTTAATGGTGTATTCGAGC | -0.939
27 | ATCTCCTGCAGCATCTCCGTGC | -0.98
28 | TGTTTTGATGAGCTTCTCCAGG | -1.05
29 | TATTCGAGCACCTCGGCCGAGC | -1.09
30 | TAAGTCTCTACTGACACAGTAG | -0.266
31 | TTGCCAACAACTGGAACCGGAC | -1.3
32 | TTGAGCTGGGTCATCATGGTGC | 0.23
33 | TAACTGGTTCTCCTTGAGCTGC | -1.24
34 | TTTGCCAACAACTGGAACCGGA | -0.35
35 | TGTCTAGCTGCTTCTTGCCGGG | -0.191
36 | TAGATGAGTTTGCAGGTCTTGA | -0.805

What follows are sequences tested against RIT1 in the same assay as above. Details: shRNA.

Row | Sequence | sensor-assay potency score (higher = more potent)
37 | TTGGTGACCTGTCTTAGCTGTT | -0.52
38 | TATAGTAGCGGTATGCAGCAGA | 0.384
39 | TACACCACCAGCACCCAGCATC | -0.912
40 | TTATAAGCATCTTCAATGGTGG | -0.101
